Measurements published in PubChem BioAssay (NCATS).
Inconclusive results are not listed. The source made the active and inactive calls. Calls follow the shape of the dose curve; as a rule, active = well fitted curve in the direction sought with a large enough effect; inconclusive = small, poorly fitted or top-dose-only effect, or another doubt; inactive = no such curve, though single readings can be large; an effect the other way counts as inactive or inconclusive. *1 amine or outer side, *2 acyl side, *3 side chain or, on linkers, in order; H or OH if unused. Where a SMILES comes first, the peptide text is derived from it. [ ]: non-standard residue; d: D form. X13 = O=C(C(CC(O)CO)O[*:1])[*:2]; NMeV = CN[CH](C(=O)O)C(C)C; NMeA = CN[CH](C)C(=O)O; βAla = NCCC(=O)O

Experiments:
[1] = system: HACAT; assay: qHTS assay to identify novel small-molecules to repurpose for Merkel cell carcinoma treatment (AID 1296009); settings: MCC and control cell lines, CellTiter-Glo viability, 72 h; at 44.8 µM (top of the series) unless noted; also: nearly all actives have a fitted effect of over 60% in size
Method in brief: (§1)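 Viability readout: ATP luminescence (CellTiter-Glo) after 72 hr drug exposure at 37 degree celsius. Dose-response format was 8 points for NPC and 11 points for MIPE; data normalized to in-plate controls.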

[2] = system: NIH3T3; assay: as above; settings: MCC and control cell lines, CellTiter-Glo viability, 72 h; at 44.8 µM (top of the series) unless noted
Method in brief: as §1

[3] = system: C33A; assay: Primary qHTS to identify gynecologic anti-cancer compounds using libraries of approved drugs and bioactive compounds (AID 1345084); settings: Gynecologic cancer cell panel viability, ATPlite luminescence, 48 h; series mostly up to 57.5 µM; also: nearly all actives have a fitted effect of over 55% in size; also: potency is read from the fitted curve at half-maximal effect; as to activity change, negative = cytotoxicity: % is scaled to controls: 0 for no effect and ±100 for the full control effect
Method in brief: (§2)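 Five-concentration response, 48 h; readout is ATP-driven luciferase luminescence.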

[4] = system: CASKI; assay: as above; settings: Gynecologic cancer cell panel viability, ATPlite luminescence, 48 h; series mostly up to 57.5 µM
Method in brief: as §2

[5] = system: Es-2; assay: as above; settings: Gynecologic cancer cell panel viability, ATPlite luminescence, 48 h; series mostly up to 57.5 µM
Method in brief: as §2

[6] = system: HeLa; assay: as above; settings: Gynecologic cancer cell panel viability, ATPlite luminescence, 48 h; series mostly up to 57.5 µM
Method in brief: as §2

[7] = system: Hek293T; assay: as above; settings: Gynecologic cancer cell panel viability, ATPlite luminescence, 48 h, control line for the selectivity index; series mostly up to 57.5 µM
Method in brief: as §2

[8] = system: JEG-3; assay: as above; settings: Gynecologic cancer cell panel viability, ATPlite luminescence, 48 h; series mostly up to 57.5 µM
Method in brief: as §2

[9] = system: CAOV3; assay: as above; settings: Gynecologic cancer cell panel viability, ATPlite luminescence, 48 h; series mostly up to 57.5 µM
Method in brief: as §2

COC(=O)/C=C/c1ccc(O[C@@H]2O[C@H](CO)[C@@H](O)[C@H](O)[C@H]2O)cc1
inactive: outcome [1] | outcome [2] | Potency [3] | outcome [4] | Potency [5] | Potency [6] | Potency [7] | Potency [8]

C[C@]1(OC(=O)/C=C/c2ccccc2)C[C@@H](O)[C@]2(O)C=CO[C@@H](O[C@@H]3O[C@H](CO)[C@@H](O)[C@H](O)[C@H]3O)[C@@H]21
inactive: outcome [1] inactive [at 17.4 µM] | outcome [2] inactive [at 17.4 µM] | Potency [3] | outcome [4] | Potency [5] | Potency [6] | Potency [7] | Potency [8]

C=CC1(C)CC=C2C(CCC3C(C)(C(=O)O)CCCC23C)C1 (stereo not given)
inactive: outcome [1] | Potency [3] | Potency [9] | outcome [4] | Potency [5] | Potency [6] | Potency [7] | Potency [8]

CCOc1ccc(-c2nn3ncccc3c2-c2ccc(S(C)(=O)=O)cc2)cc1
inactive: outcome [1] | Potency [3] | Potency [9] | outcome [4] | Potency [5] | Potency [6] | Potency [7]

C[C@H]1CC[C@@]2(OC1)O[C@H]1CC3C4CC[C@H]5C[C@@H](O[C@@H]6O[C@H](CO)[C@H](O[C@@H]7O[C@H](CO)[C@@H](O)[C@H](O[C@@H]8OC[C@@H](O)[C@H](O)[C@H]8O)[C@H]7O[C@@H]7O[C@H](CO)[C@@H](O)[C@H](O)[C@H]7O)[C@H](O)[C@H]6O)[C@H](O)C[C@]5(C)C4=CC(=O)[C@]3(C)[C@H]1[C@@H]2C (stereo not given in full)
inactive: outcome [1] inactive [at 9.27 µM] | outcome [2] inactive [at 9.27 µM] | activity change, negative = cytotoxicity [3] 4.61% [at 11.6 µM] | activity change, negative = cytotoxicity [4] -2.7% [at 11.6 µM] | activity change, negative = cytotoxicity [5] -0.121% [at 11.6 µM] | activity change, negative = cytotoxicity [6] 9.97% [at 11.6 µM] | activity change, negative = cytotoxicity [7] 0.949% [at 11.6 µM] | activity change, negative = cytotoxicity [8] -0.32% [at 11.6 µM]

CC/C=C\CC1C(CC(=O)O)CCC1OC1OC(CO)C(O)C(O)C1O (stereo not given)
inactive: outcome [1] | outcome [2] | Potency [3] | outcome [4] | Potency [5] | Potency [6] | Potency [7] | Potency [8]

Cc1ccc(-c2c(-c3nn(C)c4ncnc(N5CC[C@H](N6CCCCC6)C5)c34)cnn2C)cc1
inactive: outcome [1] | outcome [2] | Potency [3] | outcome [4] | Potency [5] | Potency [6] | Potency [7] | Potency [8]

C=C1C(O)CC2C(C(=O)O)=COC(OC3OC(CO)C(O)C(O)C3OC(=O)/C=C\c3ccc(O)cc3)C12 (stereo not given)
inactive: outcome [1] inactive [at 17.4 µM] | outcome [2] inactive [at 17.4 µM] | Potency [9] | outcome [4] | Potency [5] | Potency [6] | Potency [7] | Potency [8]

C=C1CC[C@H]2[C@@](C)(CCC(OC3OC(CO)C(O)C(O)C3O)[C@@]2(C)CO)C1C(=O)CC1=CCOC1=O (stereo not given in full)
inactive: outcome [1] inactive [at 17.4 µM] | outcome [2] inactive [at 17.4 µM] | Potency [3] | outcome [4] | Potency [5] | Potency [6] | Potency [7] | Potency [8]

CC(=O)OC12CC(C)C(OC(=O)c3ccccc3)C1/C=C(/C)C(OC(=O)c1ccccc1)CC(=O)C(C)(C)/C=C/C(C)C2=O (stereo not given)
active: Potency [5] 2.82 µM
inactive: outcome [1] inactive [at 17.4 µM] | Potency [3] | Potency [9] | outcome [4] | Potency [6] | Potency [7]

O=C(O)c1cc(O[C@@H]2O[C@H](CO)[C@@H](O)[C@H](O)[C@H]2O)ccc1O
inactive: outcome [1] | outcome [2] | Potency [3] | outcome [4] | Potency [5] | Potency [6] | Potency [7] | Potency [8]

Cc1ccc([C@@H]2CC=C(C(=O)O)[C@H](c3ccc(C(C)(C)C)cc3)N2S(=O)(=O)c2ccc(C)cc2)cc1
inactive: outcome [1] | outcome [2] | Potency [3] | outcome [4] | Potency [5] | Potency [6] | Potency [7] | Potency [8]

C[C@]1(O)CC[C@@H]2C(C(=O)O)=CO[C@@H](O[C@@H]3O[C@H](COC(=O)/C=C/c4ccc(O)c(O)c4)[C@@H](O)[C@H](O)[C@H]3O)[C@@H]21
inactive: outcome [1] inactive [at 17.4 µM] | outcome [2] inactive [at 17.4 µM] | Potency [3] | outcome [4] | Potency [5] | Potency [6] | Potency [7] | Potency [8]

COc1cc(CO)ccc1O[C@@H]1O[C@H](CO)[C@@H](O)[C@H](O)[C@H]1O
inactive: outcome [1] | outcome [2] | Potency [3] | outcome [4] | Potency [5] | Potency [6] | Potency [7] | Potency [8]

O=C(O)CC(CCc1ccccc1)OC1OC(CO)C(O)C(O)C1O (stereo not given)
inactive: outcome [1] | outcome [2] | Potency [3] | outcome [4] | Potency [5] | Potency [6] | Potency [8]

CCCC1=CC2=C(CO1)C(=O)C(C)(O)C(OC(=O)c1c(C)cc(OC)cc1O)C2 (stereo not given)
inactive: outcome [1] inactive [at 17.4 µM] | outcome [2] inactive [at 17.4 µM] | Potency [3] | outcome [4] | Potency [5] | Potency [6] | Potency [7] | Potency [8]

C[C@@H]1C[C@@H](O)[C@@]23CO[C@]2(CO)C[C@@H](O)CC3[C@@]12CC(c1ccoc1)OC2=O (stereo not given in full)
inactive: outcome [1] | outcome [2] | Potency [3] | outcome [4] | Potency [5] | Potency [6] | Potency [7] | Potency [8]

CC(=O)c1c(C)cccc1O[C@@H]1O[C@H](CO)[C@@H](O)[C@H](O)[C@H]1O
inactive: outcome [1] | outcome [2] | Potency [3] | outcome [4] | Potency [5] | Potency [6] | Potency [7] | Potency [8]

CC1=CC(=O)C2C(C)(C)CCC[C@]2(C)[C@H]1CC[C@H](C)CC(=O)O (stereo not given in full)
inactive: outcome [1] | outcome [2] | Potency [3] | outcome [4] | Potency [5] | Potency [6] | Potency [7] | Potency [8]

C=C(C)[C@@]1(O)C[C@@]2(C)C(=CC1=O)CC[C@@H](O)[C@@H]2C
inactive: outcome [1] | outcome [2] | Potency [3] | outcome [4] | Potency [5] | Potency [6] | Potency [7] | Potency [8]

Cc1occc(=O)c1O[C@@H]1O[C@H](COC(=O)CC(C)(O)CC(=O)O)[C@@H](O)[C@H](O)[C@H]1O (stereo not given in full)
inactive: outcome [1] inactive [at 17.4 µM] | outcome [2] inactive [at 17.4 µM] | Potency [3] | outcome [4] | Potency [5] | Potency [6] | Potency [7] | Potency [8]

COc1cccc(CN(C(=O)CC(C)(C)C)C2CC(C(=O)N3CCNCC3)N(Cc3ccc4c(c3)OCO4)C2)c1 (stereo not given)
inactive: outcome [1] | outcome [2] | Potency [3] | outcome [4] | Potency [5] | Potency [6] | Potency [7] | Potency [8]

C/C=C1/CC2C(=O)Nc3cc(O)c(OC)cc3C(=O)N2C1 (stereo not given)
inactive: outcome [1] | outcome [2] | Potency [3] | outcome [4] | Potency [5] | Potency [6] | Potency [7] | Potency [8]

CC1=C2C[C@@]3(C)[C@@H](CCC[C@@H]3C)C[C@@]2(O)OC1=O
inactive: outcome [1] | outcome [2] | Potency [3] | outcome [4] | Potency [5] | Potency [6] | Potency [7] | Potency [8]

CCC(C)C1NC(=O)C2CCCN2C(=O)C(CC(O)CO)OC(=O)CCNC(=O)C(C)N(C)C(=O)C(C(C)C)N(C)C1=O (stereo not given) (cyclo([X13]PI[NMeV][NMeA][βAla]); configuration not given here)
inactive: outcome [1] inactive [at 17.4 µM] | outcome [2] inactive [at 17.4 µM] | Potency [3] | outcome [4] | Potency [5] | Potency [6] | Potency [7] | Potency [8]

CC(=O)/C=C/[C@H]1[C@](C)(O)[C@@H](O)[C@H](O)C2C(C)(C)CCC[C@@]21C (stereo not given in full)
inactive: outcome [1] | outcome [2] | Potency [9] | Potency [5]

COc1cc(O)cc(C)c1C(=O)O[C@H]1[C@@H](O)[C@@H](n2ccc(=O)[nH]c2=O)O[C@@H]1CO
inactive: outcome [1] inactive [at 17.4 µM] | outcome [2] inactive [at 17.4 µM] | Potency [3] | outcome [4] | Potency [5] | Potency [6] | Potency [7] | Potency [8]

CC1CCC2(C(=O)OC3OC(CO)C(O)C(O)C3O)CCC3(C)C(=CCC4C5(C)CCC(O)C(C)(CO)C5CCC43C)C2C1(C)O (stereo not given)
inactive: outcome [1] inactive [at 17.4 µM] | outcome [2] inactive [at 17.4 µM] | Potency [3] | outcome [4] | Potency [5] | Potency [6] | Potency [7] | Potency [8]

C=CC(C)(C)C12Nc3c(ccc4c3OC(C)(C)C=C4)C1(O)CC1C(=O)N3CCCC3C(=O)N12 (stereo not given)
inactive: outcome [1] inactive [at 17.4 µM] | outcome [2] inactive [at 17.4 µM] | Potency [3] | outcome [4] | Potency [5] | Potency [6] | Potency [7] | Potency [8]

C/C(=C\CCC(C)(C)O)CCO[C@@H]1O[C@H](CO[C@@H]2O[C@@H](C)[C@H](O)[C@@H](O)[C@H]2O)[C@@H](O)[C@H](O)[C@H]1O
inactive: outcome [1] inactive [at 17.4 µM] | outcome [2] inactive [at 17.4 µM] | Potency [9] | outcome [4] | Potency [5] | Potency [6] | Potency [7] | Potency [8]

CO[C@H]1c2cc(C(C)C)c(O)c(O)c2[C@@]23CCCC(C)(C)C2[C@@H]1OC3=O (stereo not given in full)
inactive: outcome [1] | outcome [2] | Potency [3] | outcome [4] | Potency [5] | Potency [6] | Potency [7] | Potency [8]

CC(C)(O)C1CC=C(C(=O)OC[C@H]2O[C@@H](OC(=O)C3=CCC(C(C)(C)O)CC3)[C@H](O)[C@@H](O)[C@@H]2O)CC1 (stereo not given in full)
inactive: outcome [1] inactive [at 17.4 µM] | outcome [2] inactive [at 17.4 µM] | Potency [3] | outcome [4] | Potency [5] | Potency [6] | Potency [7] | Potency [8]

COc1ccc(CCc2nc3cc(-c4c(C)noc4C)ccc3n2C[C@H](C)N2CCOCC2)cc1Cl
inactive: outcome [1] | outcome [2] | Potency [3] | outcome [4] | Potency [5] | Potency [6] | Potency [7] | Potency [8]

O=C(O)C1(c2ccc(-c3ccc(Cl)c(Cl)c3)c(F)c2)CC1
inactive: outcome [1] | outcome [2] | Potency [3] | outcome [4] | Potency [5] | Potency [6] | Potency [7] | Potency [8]
